Data as given in the supplement of paper PMC3334620.
Over roughly 33,000 sequences, “E-score (-0.5 to 0.5)” has its median near -0.016; the highest 2% begin near 0.31. Only a selection was taken, and the highest values are over-represented in it overall.

Target: Cst6 (UniProt P40535)
Experiment: PBM E-score (8-mer binding enrichment) (E-score (-0.5 to 0.5)); higher = stronger / more preferred TF binding
Conditions: protein concentration: 200 nM; construct: GST-DNA-binding domain
Experimental: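 Universal 'all 10-mer' protein binding microarrays (Agilent AMADID 015681) probed with GST-tagged S. cerevisiae TFs (full-length or DBD) made by in vitro transcription/translation (PURExpress), about 100-200 nM. Bound TF was detected with fluorescent anti-GST. Each ungapped 8-mer (which stands for itself and its reverse complement) is scored by the PBM enrichment score (E-score), a modified Wilcoxon-Mann-Whitney statistic from -0.5 to +0.5, computed with the Universal PBM Analysis Suite. Scale: above 0.35 generally sequence-specific binding.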

Chain of UniProt P40535 (P40535 whole entry): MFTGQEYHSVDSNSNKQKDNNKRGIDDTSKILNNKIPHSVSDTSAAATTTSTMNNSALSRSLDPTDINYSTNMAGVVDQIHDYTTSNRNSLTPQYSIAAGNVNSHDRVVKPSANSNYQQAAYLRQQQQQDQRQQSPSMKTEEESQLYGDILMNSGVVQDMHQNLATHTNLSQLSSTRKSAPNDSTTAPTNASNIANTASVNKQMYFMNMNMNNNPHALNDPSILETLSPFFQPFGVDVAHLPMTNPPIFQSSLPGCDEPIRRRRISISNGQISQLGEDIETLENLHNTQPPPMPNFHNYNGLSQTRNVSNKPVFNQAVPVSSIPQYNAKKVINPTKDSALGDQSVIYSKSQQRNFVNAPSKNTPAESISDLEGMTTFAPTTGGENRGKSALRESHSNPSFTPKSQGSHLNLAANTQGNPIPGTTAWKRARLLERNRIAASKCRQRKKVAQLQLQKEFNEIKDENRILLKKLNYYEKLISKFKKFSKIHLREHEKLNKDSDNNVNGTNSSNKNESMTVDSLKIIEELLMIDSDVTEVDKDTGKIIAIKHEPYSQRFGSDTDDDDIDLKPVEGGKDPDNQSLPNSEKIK

Sequence	PBM E-score
CGTCAATA	0.349
ATTATGGC	0.0901
TGAGCTCA	0.374
CAGCCCAG	-0.383
GATGATGC	0.328
TAATATAA	0.358
ATTACGCG	0.326
CACGTATG	0.204
AAAAATAA	0.292
TCGTAAGA	0.00239
CTTCTTAC	-0.0252
ATGACACA	0.349
ATCTTCTC	-0.0503
AACTTCCA	-0.178
GGCCGTGA	0.14
GTCGTCAA	0.147
GCTGATGA	0.278
ACTTTGAA	0.0348
TTACGAAA	0.284
CAATAAGA	0.181
CACCTGGA	-0.135
GGAAATCA	0.0954
AGCCAAAG	-0.114
AGCAGAAC	-0.0649
ATTTGTTA	0.22

Sequence	PBM E-score
GATATTAA	0.201
CGTACGTA	0.306
CAAACCTC	-0.272
CCACGGCG	0.309
AATCATGA	0.338
GCAGTAAC	-0.065
ATGTCAAT	0.26
CGATTACG	0.349
TATGATCA	0.207
CATGACCA	0.0978
TAGTGATA	0.088
ACGGTGAT	0.121
GCCGTAAA	0.243
AGATATCA	0.198
AGTCACTC	-0.033
AGTTGATA	0.103
CGGAGAAA	-0.0341
CATTCCAG	-0.0492
ATGTCATA	0.442
AAATTATT	0.314
CGGCAACG	0.0207
CCATGACA	0.271
TGCTGACA	0.0293
ATATTTAC	0.175
AAGCGTCA	0.336

Sequence	PBM E-score
GTACGTCA	0.49
AGGGCTAG	-0.242
CGCGCCGA	0.137
CTCCGCAC	-0.0765
GAGCCGCA	0.28
CCTAGCGA	-0.296
AATGTCAA	0.102
ACGTTATG	0.333
CGGCTGGC	-0.28
ACATCAGA	0.16
CAAGACCC	-0.197
GGTGATGA	0.362
CAGGCCAA	-0.178
ACATCTGC	-0.0513
ATCGGCTA	-0.138
CCCTAACA	0.127
GTGTCAGA	-0.0004
AAGGTAGC	-0.198
ATCATTGA	0.306
GGGTCGCA	-0.144
CACTTACC	0.0685
CCAATGAC	0.314
GGACGTCA	0.468
ATGACAAG	0.134
GGGTGACC	-0.0338

Sequence	PBM E-score
GCCATCAC	0.0711
ATCTCTCG	-0.0585
AGCCGACA	-0.162
CGGTCACC	0.0497
CATTTCCA	0.143
CCTGATGC	0.0754
ATTCTTAC	0.315
ACCTGCTA	-0.0708
CCCGTCAC	0.2
GTTGTTCA	0.0498
ATTGCTCA	0.192
CTCATGAC	0.335
AATCAGAA	0.00689
AACGCGGC	0.261
AGTGACCA	-0.105
AATGAAAG	0.168
TCGGAAAA	0.113
AGGAGAAG	-0.154
CAATTACC	0.138
GCATGTCA	0.287
AATGCGGC	0.266
AGCGTCAG	0.177
CACACGGC	0.293
CGATGACG	0.48
GATGTAAC	0.341

Sequence	PBM E-score
ACCGTAAC	-0.0255
CATCATAA	0.291
ACCGTAAG	0.109
GTTGCCCA	-0.135
AGCTGCTG	-0.0369
CTTATGAC	0.368
AAACAGGC	-0.0905
CCTTCGAG	-0.21
GAACAAAA	0.186
TCCTTGAA	-0.0366
AGTCATAG	0.0637
GGGACATA	-0.0929
AAGTAATC	0.179
CAACCTTA	0.0972
ACGGTGAC	0.307
TCATGACA	0.392
ACTAAAGC	0.0156
CCATTGCA	0.024
ACACGTCT	0.0155
CAATGGCC	-0.314
CTCTACGC	-0.109
AAACGTAT	0.276
CGGCACGC	0.0275
AACTGATT	0.0959
GCACGGCA	0.353

Sequence	PBM E-score
GGATTGCA	0.0154
CTGACACA	0.0411
GGTCACCA	-0.148
GATCGTCA	0.294
CGACATCC	-0.0566
ACGTAAGC	0.381
CCCAGGGC	-0.337
ACCGTCCC	-0.173
GTTACGAA	0.16
AACGTAAT	0.453
GCTGGCAA	-0.106
ACGCCGCG	0.302
CTACGGCA	0.283
ATCCCTCG	-0.263
CACGGCAC	0.356
GTCATCAA	0.385
GAGGAGGA	-0.288
TATATAAA	0.298
ACTACCTC	0.0105
GTATGACA	0.323
AGTCCCCC	-0.43
ACCGTCAG	-0.0719
CGTCATAG	0.468
CGTCTCGA	0.143
ATGCCTCG	0.317

Sequence	PBM E-score
CATCTATA	0.162
TATTAAAA	0.323
CCATAGCG	-0.0739
AGGTCATA	0.168
ATCATAAA	0.195
ACCAGGTC	-0.218
TCCACCAA	-0.117
CCCATGAA	-0.00568
CAATGAAG	0.0658
ACCGCAAC	0.0509
CGACTAAC	-0.0525
ATACGTCG	0.215
ATAGCTAT	-0.0877
ATGTATGG	0.0177
ATTTATTA	0.357
ACCGAGGG	-0.446
CTCATTAC	0.25
CAGATACG	0.0888
ACGATCAA	0.135
CTGCTTAC	0.00293
CTACGCAA	0.119
AAATAAAT	0.371
GATCATCC	-0.0712
CGCATCCC	-0.216
ATGAGGTG	0.174

Sequence	PBM E-score
CATACGTC	0.405
ACGTCGAA	0.112
AATCCGAG	-0.0702
CCCAAAAC	0.105
AATCCACC	-0.121
CTAATCTA	-0.0326
CACAGATG	0.0492
CGTAAAGA	0.167
ATTTGTGA	0.146
CTGTCACA	0.0581
ACAAAAAC	0.104
CAACTGAC	0.0886
CTGATGGA	-0.0729
GACGTAAC	0.46
AACAGAGG	-0.0721
CAATGATA	0.268
GGAGATTA	0.13
TCGCGCGA	0.169
GACGCATC	0.0635
ATAAGGGC	0.0296
CTGACAGC	-0.148
ATGTCACA	0.375
TGGTCACA	0.0201
ACTCACCA	0.043
TGACAACA	0.346

Sequence	PBM E-score
AAAATGAT	0.298
ATCACTTA	0.194
AACTAATA	0.336
AATTCGCT	0.238
CGAACTAG	0.0382
AACACCCA	-0.246
CCAGAAGG	-0.0896
CGCGGCGC	0.372
CGTATTTA	0.358
GTTTTATA	0.122
TCATGTCA	0.382
GGACGTGA	-0.0809
GATAGTAA	0.14
ACCCGACT	-0.16
ATTTGTTC	0.332
GCGGCACA	0.176
CGTAATCC	0.3
ATGTAAAC	0.269
ACATCCGT	0.0894
GTGCTATA	0.0846
CATGATGG	-0.0379
GAAATCCC	-0.101
AGGGTGAG	-0.176
ATATAAAG	0.17
CAAACCTG	0.0584

Sequence	PBM E-score
AGTAATAG	0.211
CTACTCAC	0.212
AGTCACAC	0.00702
ATATCAGC	-0.0588
GAGCCTGC	-0.173
GTCATAGA	0.411
AGACCACC	-0.137
CTGATGAC	0.292
AGTCGCAG	-0.192
CTCACCTC	0.0122
GGGACGAA	-0.214
CAACACGG	0.0445
CAGTCATA	0.123
ACATCACC	0.417
CTGAAACA	-0.0169
CGAAAAGA	0.313
CGTCTATA	-0.0233
CACTTGGC	-0.08
GCAGTGAC	0.17
AATTATCG	0.316
CTCATCTA	-0.113
AATGATAC	0.316
ACGCCGGG	-0.254
AACAATAA	0.204
CTTTAAGC	0.0326

Sequence	PBM E-score
AAAGCTTC	-0.172
GGGTGTAC	-0.185
ACGGCACT	0.352
ACGGCATG	0.126
AACAGAAC	0.032
ATACATAT	0.337
ACCGTCAA	0.159
TAACCACA	0.0592
CTGCGCTC	-0.292
TATCATAA	0.144
GTAATGAC	0.377
CTTGACGC	0.214
GGGTCACC	-0.153
AGTAATTA	0.175
ATTGCTCC	-0.0682
CGACACAC	0.0466
CGCTTCGC	-0.0922
AGGAGACA	-0.0509
GCCGCGGC	0.31
GACGTCAC	0.495
GAGCCAGC	-0.299
AATTATCT	0.161
ACGTCAAG	0.373
GAATGATA	0.278
AGGGCATA	0.0409

Sequence	PBM E-score
TATTAATA	0.0736
AGACGGCC	-0.214
CTCATCAC	0.146
CCTATGAC	0.221
ATCTAGGA	-0.0727
CACATCAC	0.217
AGCCCCAA	-0.281
AACCGTCA	0.174
AAACAAAA	0.219
TGACATAA	0.477
ATATTACA	0.248
AGCCCCAC	-0.161
AGTATATC	0.0089
AAATGATC	0.0366
GACTATCA	-0.104
ACTCCTTC	-0.234
AGAATGAG	-0.0205
AATATAAG	0.352
CAATGAAA	0.153
GATTACGC	0.329
TAATGACA	0.347
GCTAGTAA	0.0344
CCAAGCGA	-0.309
CAGTTTTA	0.00126
ACGGTAAA	0.129

Sequence	PBM E-score
GTAATCTA	0.345
CATACTCC	0.0426
AAGTCATC	0.114
ATATAATA	0.31
ACGCTGCT	-0.22
CATGAGAG	0.0742
AATCATCT	0.114
TAATGAAA	0.261
AATTACGA	0.286
GCATCACC	0.231
AAATAATA	0.287
CGCGTCAA	0.211
ATGATCAT	0.198
ACTGTCAC	0.141
CTAATTTC	0.128
TGACATCA	0.496
AAGCTAAG	-0.252
GACATGAC	0.275
CGCCCCAA	0.0361
GCAGGCAA	-0.0304
ACATGACA	0.274
AGAGAAAC	0.0803
CTGATTAA	0.161
ATGTCGCA	-0.0497
CAACTTCG	0.0207

Sequence	PBM E-score
AGGTCACC	0.0958
AACGTACC	-0.185
GGGCTCGA	-0.112
CAATGCGA	0.136
ATGTAACG	0.235
TAAGAACA	0.312
GAAAAGAC	0.222
GACTGCTC	-0.26
AATAATAA	0.313
ACAGGAAG	-0.0175
GGGACTCA	-0.353
GCCCACGC	-0.238
AGGATGAC	0.208
ACTCGTCC	-0.094
AGATTCAC	-0.122
TGAAGTCA	0.372
CGCGGCAA	0.134
TATACCGA	0.00086
AAGACGCG	-0.111
CCTCACTC	0.0262
ATTCGATG	0.105
ACAGGGTC	-0.231
CCAATAAC	0.135
ATTTTTTA	0.325
